The source of these data is PubChem BioAssay (NCATS).

Experiment [1] concerns the target Lysosomal acid glucosylceramidase (Homo sapiens) (UniProt P04062). As to the kind of experiment: Glucocerebrosidase-p2 (AID 348; in the data active = potency below about 10 µM; note: potency is the fitted concentration of half-maximal effect). The conditions noted are these: purified GBA, blue fluorogenic substrate, 40 min. Summed up: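 Normal human glucocerebrosidase (0.2 nM) with blue fluorogenic substrate (80 uM final) in citrate/phosphate pH 5.9 with 10mM sodium taurocholate, 0.01% tween-20; 40 min RT, NaOH/glycine stop; fluorescence Ex 365/Em 440; AC50 from a titration from 0.6 nM upwards.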

Experiment [2] is described as follows: AP1 Signaling Pathway (AID 357; active = well fitted curve in either direction with a large enough effect, not every such curve was filed as active;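 note: ME-180 reporter cells stimulated with EGF at its EC50 level; % is set by controls: 0 for no effect and ±100 for the full control effect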). The conditions noted are these: ME-180 AP-1-bla reporter, EGF-induced, beta-lactamase ratio, 5 h; at 7.69 µM (top of the series) unless noted. Summed up: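 AP-1-bla ME-180 cells, Opti-MEM + 0.5% dialyzed FBS, plated overnight 37 °C. Cpd titration + EC50 EGF, 5 h 37 °C. CCF4 2.5 h RT; ex 405, em 460/530 ratio → %activity, AC50.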

Experiment [3] in a line: Stat Signaling Pathway (AID 446; active = well fitted curve in either direction with a large enough effect, not every such curve was filed as active;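 note: ME-180 cervical cancer cells given 40 pM IL-6 alongside compound; SIE-controlled beta-lactamase reporter measured as 460/530 nm FRET emission ratio; % is set by controls: 0 for no effect and ±100 for the full control effect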). The note with it: ME-180 SIE beta-lactamase reporter, IL-6 stimulated, 5 h; at 7.69 µM (top of the series) unless noted. Summed up:
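Emission at 460 and 530 nm (excitation 405 nm) reports SIE-controlled beta-lactamase in ME-180 cells. Cells received compound with 40 pM IL-6 for 5 hrs at 37 C; data scaled between 300 pM IL-6 and 125 nM JAK-inhibitor controls.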

Experiment [4] has as its target Glucocorticoid receptor (Homo sapiens) (UniProt P04150). The experiment in a line: GR-GFP Redistribution (AID 450;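 active = compounds whose dose series gives a full or clear partial fitted curve of increased nuclear translocation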; note: potency is the fitted concentration of half-maximal effect). The conditions noted are these: U2OS GR-GFP nuclear translocation, laser cytometry, 2 h.
Experiment [5] has the same target. As to the kind of experiment: GR-EFC Redistribution (AID 451; calls by dose curve; note: potency is the fitted concentration of half-maximal effect). The note with it: CHO-K1 GR-EFC translocation, beta-gal luminescence, 2 h. Summed up: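 CHO-K1 cells stably expressing nuclear-localized β-gal enzyme acceptor and GR fused C-terminally to the enzyme donor fragment; ligand-driven nuclear translocation restores β-gal by complementation. Compounds titrated up to 46 uM final, 2 h at 37 °C; luminescence read.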

Experiment [6] concerns the target Mitogen-activated protein kinase 10 (Mus musculus) (UniProt Q61831). The experiment in a line: JNK3 AlphaScreen Assay (AID 530; active = well fitted curve in either direction with a large enough effect, not every such curve was filed as active;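 note: kinase came from lysate of stimulated human HepG2 cells; signal reports phosphorylation of biotinylated GST-cJun 1-79 at Ser73 with 10 µM ATP; % is set by controls: 0 for no effect and ±100 for the full control effect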). The conditions noted are these: JNK3 lysate, c-Jun phosphorylation; series mostly up to 57.1 µM. Summed up:
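Phosphorylation of biotinylated GST-cJun(1-79) at Ser73 is measured by AlphaScreen proximity luminescence. Enzyme is JNK3 in HepG2 lysates activated with interleukin-1beta and tumor necrosis factor alpha; ATP is 10 uM final.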

Experiment [7] addresses 3',5'-cyclic-AMP phosphodiesterase 4B (Homo sapiens) (UniProt Q07343). As to the kind of experiment: qHTS Assay for Inhibitors of PDE-IV (AID 607; active = well fitted activation curve with a large enough effect in the main read-out, with a control signal flat, not every such curve was filed as active; note: % of control where 0% means no effect). The note with it: HEK293 ACTOne CNG channel cells, membrane potential fluorescence; series mostly up to 22.9 µM. Summed up: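 The readout is membrane depolarisation from a cAMP-sensing CNG channel, detected with a potential dye at ex 535/em 590. Cells were HEK293-derived (endogenous PDE-IV) at 1000 cells/well, titrated up to 22.9 uM final.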

In experiment [8] the target is Dual specificity protein kinase CLK4 (Homo sapiens) (UniProt Q9HAZ1). As to the kind of experiment: qHTS Assay for Inhibitors of CDC-like Kinase 4 (Kinase-Glo Assay) (AID 1770). Note: nearly all actives have a fitted effect of over 65% in size. Note: potency is the fitted concentration of half-maximal effect. The conditions noted are these: recombinant Clk4, Kinase-Glo ATP depletion luminescence; series mostly up to 66.7 µM. Summed up:
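Recombinant human Clk4 (25 nM) phosphorylated RS repeat peptide (100 uM) with 1 uM ATP in Tris pH 7.5/MgCl2/EGTA/DTT/Triton buffer for 4.5 h at room temperature. Residual ATP was quantified by Kinase-Glo luciferase luminescence.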

For experiment [9] the target is unchanged. The experiment in a line: qHTS Assay for Inhibitors of CDC-like Kinase 4 (ADP-Glo Assay) (AID 1771). Note: nearly all actives have a fitted effect of over 70% in size. Note: potency is the fitted concentration of half-maximal effect. The note with it: recombinant CLK4, ADP-Glo luminescence; series mostly up to 80 µM. In short, it runs like this:
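ADP production was read by ADP-Glo luminescence after residual ATP depletion, following 1 h room-temperature reaction of 25 nM Clk4, 1 uM ATP and 100 uM RS peptide with MgCl2, EGTA, DTT and Triton X-100.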

For experiment [10] the target is unchanged. The experiment in a line: qHTS Assay for Inhibitors of CDC-like Kinase 4 (ADP-FP Assay) (AID 1795). Note: % is set by controls: 0 for no effect and ±100 for the full control effect; nearly all actives have a fitted effect of over 60% in size. The note with it: Transcreener ADP fluorescence polarization; series mostly up to 50 µM. Summed up:
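Recombinant human Clk4 (6.25 nM) phosphorylated RS repeat peptide (100 uM) with 1 uM ATP in Tris pH 7.5/MgCl2/EGTA/DTT/Triton buffer for one hour. ADP was quantified by Transcreener competitive fluorescence polarization against an ADP calibration curve.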

Experiment [11] deals with Ubiquitin carboxyl-terminal hydrolase 1 (Homo sapiens) (UniProt O94782). The experiment in a line: Inhibitors of USP1/UAF1: Pilot qHTS (AID 504865).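 Note: rhodamine fluorescence freed from ubiquitin-rhodamine substrate followed over time; top concentration of the series differs between compounds; % is set by controls: 0 for no effect and ±100 for the full control effect; nearly all actives have a fitted effect of over 35% in size.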 The conditions noted are these: purified USP1/UAF1, Ub-rhodamine cleavage fluorescence; series mostly up to 54.9 µM. Summed up:
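USP1/UAF1 complex (1nM) preincubated with compound 15 min at room temperature, then Ub-Rho substrate (150nM final) added. Fluorescence read kinetically at 480/540 nm, 6 reads every 60 seconds. Buffer: 50mM HEPES pH 7.8, 0.5mM EDTA, 0.1 mg/ml BSA, 1mM TCEP, 0.01% Tween-20.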

Experiment [12] can be described thus: Primary qHTS for small molecule stabilizers of the endoplasmic reticulum resident proteome: Secreted ER Calcium Modulated Protein (SERCaMP) assay (AID 1508630). Note: % is set by controls: 0 for no effect and ±100 for the full control effect. The note with it: SH-SY5Y GLuc-SERCaMP (Gaussia luciferase released on ER calcium loss) secretion, thapsigargin, luminescence; series mostly up to 38.4 µM. Summed up:
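The SH-SY5Y reporter protocol was run at 3 concentrations up to 38.3 uM (primary) or 11 concentrations (follow-up): 16 h compound, 100 nM thapsigargin for 4 h, then extracellular luciferase luminescence.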

For experiment [13], the target named is Cytochrome P450 1A2 (Homo sapiens) (UniProt P05177). As to the kind of experiment: p450-cyp1a2 (AID 410; calls by dose curve; note: potency is the fitted concentration of half-maximal effect). The note with it: recombinant CYP1A2, luciferin-ME demethylation, luminescence; series mostly up to 57 µM. Summed up:
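Luminescent demethylation readout: Luciferin-ME (100uM, equal to Km) turned over by 20nM CYP1A2 for 60 min at room temperature after NADPH regeneration addition, following 10 min compound preincubation. Normalization used 57 uM furafylline as full inhibition.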

Experiment [14] in a line: NFAT Signaling Pathway (AID 444; active = well fitted curve in either direction with a large enough effect, not every such curve was filed as active). The conditions noted are these: Jurkat NFAT-bla M1, carbachol, beta-lactamase ratio, 5 h; at 7.69 µM (top of the series) unless noted. Summed up: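 Jurkat cells carrying an NFAT-driven β-lactamase reporter and co-transfected muscarinic M1 receptor were treated with compound plus carbachol (1 uM final, an EC50 level) for 5 h at 37 °C. CCF4 loading followed for 1 h at RT; 460/530 nm ratio gave %activity.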

The target in experiment [15] is Cytochrome P450 2C9 (Homo sapiens) (UniProt P11712). As to the kind of experiment: qHTS Assay for Inhibitors and Substrates of Cytochrome P450 2C9 (AID 883). Note: potency is the fitted concentration of half-maximal effect; nearly all actives have a fitted effect of over 60% in size. The conditions noted are these: recombinant CYP2C9, luciferin-H luminescence, 60 min; series mostly up to 57.1 µM. In short, it runs like this: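 Human CYP2C9 (10nM) hydroxylated Luciferin-H (100uM, at its KM) to luciferin in 25mM KPO4. Compound was preincubated 10 min at 37C, then NADPH regeneration started a 60 min reaction at 37C. Luminescence was read after detection reagent, normalized to 57uM sulphaphenazole.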

Experiment [16] has as its target Cytochrome P450 3A4 (Homo sapiens) (UniProt P08684). The experiment in a line: qHTS Assay for Inhibitors and Substrates of Cytochrome P450 3A4 (AID 884). Note: nearly all actives have a fitted effect of over 50% in size. Note: potency is the fitted concentration of half-maximal effect. The note with it: recombinant CYP3A4, Luciferin-PPXE luminescence; series mostly up to 57.1 µM. In short, it runs like this:
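Luminescent readout of luciferin produced by CYP3A4 (20 nM) dealkylation of Luciferin-PPXE, 25 uM (its KM). NADPH-driven reaction ran 60 min at RT after 10 min compound preincubation; data scaled to 57 uM ketoconazole as 100% inhibition.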

Experiment [17] shares this target. The experiment in a line: qHTS Assay for Activators of Cytochrome P450 3A4 (AID 885). Note: nearly all actives have a fitted effect of over 65% in size. The conditions noted are these: recombinant CYP3A4, Luciferin-PPXE luminescence, 60 min; series mostly up to 57.1 µM. Summed up: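 Activators are scored by enhanced luminescence from CYP3A4 conversion of luciferin-PPXE (25uM, equal to KM) to luciferin, after 60 min at RT with an NADPH-regenerating system.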

Experiment [18] concerns the target Cytochrome P450 2C19 (Homo sapiens) (UniProt P33261). As to the kind of experiment: qHTS Assay for Inhibitors and Substrates of Cytochrome P450 2C19 (AID 899). Note: nearly all actives have a fitted effect of over 60% in size. Note: potency is the fitted concentration of half-maximal effect. The conditions noted are these: recombinant CYP2C19, luciferin-H EGE luminescence; series mostly up to 57.1 µM. In short, it runs like this: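 Human CYP2C19 (5nM) with Luciferin-H EGE at 10uM (its KM) in 50mM KPO4 was preincubated with compound for 10 min at 37C. NADPH regeneration started a 60 min 37C reaction. Luciferin was read by luminescence, normalized to 57uM ketoconazole.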

The nature of experiment [19]: qHTS Assay for Identification of Small Molecule Agonists for Hypoxia Response Element Signaling Pathway (AID 914; active = well fitted activation curve with a large enough effect in the signal ratio, with a control signal flat, not every such curve was filed as active; the % refers to the signal ratio; note: potency is the fitted concentration of half-maximal effect). The conditions noted are these: ME-180 (cervical carcinoma) HRE-bla reporter, beta-lactamase ratio, CoCl2, 17 h; activation: stronger effect = higher value. In short, it runs like this:
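Compounds in a titration series were added to ME-180 reporter cells alongside an EC50 level of CoCl2. After 17 hours, beta-lactamase activity was read as the 460nm/530nm emission ratio of CCF4, giving AC50 values.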

Values without a mark were called inactive. Inconclusive results are not listed. Activity calls are given as the source filed them. Unless noted, calls come from the whole dose curve; as a rule, active = well fitted curve in the direction sought with a large enough effect; inconclusive = small, poorly fitted or top-dose-only effect, or another doubt; inactive = no such curve, though single readings can be large; an effect the other way counts as inactive or inconclusive.

Chain of Cytochrome P450 3A4 (Homo sapiens) (P08684 whole entry, looked up): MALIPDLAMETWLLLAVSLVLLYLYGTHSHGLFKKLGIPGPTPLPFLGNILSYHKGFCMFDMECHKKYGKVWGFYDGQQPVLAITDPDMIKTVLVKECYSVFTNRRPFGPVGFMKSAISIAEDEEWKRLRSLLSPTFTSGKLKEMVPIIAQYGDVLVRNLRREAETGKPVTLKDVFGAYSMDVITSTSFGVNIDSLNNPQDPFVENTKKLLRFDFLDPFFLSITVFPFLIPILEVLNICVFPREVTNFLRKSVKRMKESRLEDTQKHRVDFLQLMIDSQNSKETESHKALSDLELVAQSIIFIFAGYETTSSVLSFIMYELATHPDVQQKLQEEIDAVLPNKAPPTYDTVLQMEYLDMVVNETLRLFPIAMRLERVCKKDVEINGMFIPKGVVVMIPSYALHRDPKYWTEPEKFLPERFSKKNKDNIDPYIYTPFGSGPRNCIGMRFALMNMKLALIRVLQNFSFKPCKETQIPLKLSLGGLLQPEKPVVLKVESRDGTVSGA
Chain of 3',5'-cyclic-AMP phosphodiesterase 4B (Homo sapiens) (Q07343 whole entry, looked up): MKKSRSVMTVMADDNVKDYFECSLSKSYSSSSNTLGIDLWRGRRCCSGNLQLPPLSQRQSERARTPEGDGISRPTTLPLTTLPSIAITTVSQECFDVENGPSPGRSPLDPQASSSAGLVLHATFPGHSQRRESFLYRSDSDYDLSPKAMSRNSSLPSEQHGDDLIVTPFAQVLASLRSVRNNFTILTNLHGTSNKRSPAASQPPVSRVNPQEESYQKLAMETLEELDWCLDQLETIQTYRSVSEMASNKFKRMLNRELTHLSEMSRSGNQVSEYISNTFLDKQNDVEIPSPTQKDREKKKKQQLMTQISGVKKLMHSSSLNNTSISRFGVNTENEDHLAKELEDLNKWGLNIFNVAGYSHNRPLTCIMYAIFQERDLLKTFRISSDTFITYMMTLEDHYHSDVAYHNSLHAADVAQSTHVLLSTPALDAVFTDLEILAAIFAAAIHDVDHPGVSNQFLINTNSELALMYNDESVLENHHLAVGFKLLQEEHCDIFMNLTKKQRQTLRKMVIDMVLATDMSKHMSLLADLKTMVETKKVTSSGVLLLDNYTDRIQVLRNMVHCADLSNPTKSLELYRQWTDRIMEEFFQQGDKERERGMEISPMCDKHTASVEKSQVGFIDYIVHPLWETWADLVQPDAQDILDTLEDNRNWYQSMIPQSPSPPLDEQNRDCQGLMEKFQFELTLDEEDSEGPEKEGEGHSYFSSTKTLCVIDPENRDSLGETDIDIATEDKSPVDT
Chain of Lysosomal acid glucosylceramidase (Homo sapiens) (P04062 whole entry, looked up): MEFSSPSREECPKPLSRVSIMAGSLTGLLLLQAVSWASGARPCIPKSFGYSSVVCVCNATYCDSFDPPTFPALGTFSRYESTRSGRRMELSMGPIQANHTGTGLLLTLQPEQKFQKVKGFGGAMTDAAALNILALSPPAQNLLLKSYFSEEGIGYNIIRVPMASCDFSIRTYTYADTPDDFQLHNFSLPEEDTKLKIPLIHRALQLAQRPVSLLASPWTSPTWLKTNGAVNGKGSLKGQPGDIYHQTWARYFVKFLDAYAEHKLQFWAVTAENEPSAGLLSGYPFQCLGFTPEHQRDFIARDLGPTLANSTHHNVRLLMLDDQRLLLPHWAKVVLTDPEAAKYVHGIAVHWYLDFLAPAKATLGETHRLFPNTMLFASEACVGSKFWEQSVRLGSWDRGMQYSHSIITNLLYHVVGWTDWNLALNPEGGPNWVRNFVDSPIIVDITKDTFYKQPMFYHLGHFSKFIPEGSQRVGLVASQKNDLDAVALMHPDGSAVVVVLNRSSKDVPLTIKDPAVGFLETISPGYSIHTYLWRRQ
Chain of Ubiquitin carboxyl-terminal hydrolase 1 (Homo sapiens) (O94782 whole entry, looked up): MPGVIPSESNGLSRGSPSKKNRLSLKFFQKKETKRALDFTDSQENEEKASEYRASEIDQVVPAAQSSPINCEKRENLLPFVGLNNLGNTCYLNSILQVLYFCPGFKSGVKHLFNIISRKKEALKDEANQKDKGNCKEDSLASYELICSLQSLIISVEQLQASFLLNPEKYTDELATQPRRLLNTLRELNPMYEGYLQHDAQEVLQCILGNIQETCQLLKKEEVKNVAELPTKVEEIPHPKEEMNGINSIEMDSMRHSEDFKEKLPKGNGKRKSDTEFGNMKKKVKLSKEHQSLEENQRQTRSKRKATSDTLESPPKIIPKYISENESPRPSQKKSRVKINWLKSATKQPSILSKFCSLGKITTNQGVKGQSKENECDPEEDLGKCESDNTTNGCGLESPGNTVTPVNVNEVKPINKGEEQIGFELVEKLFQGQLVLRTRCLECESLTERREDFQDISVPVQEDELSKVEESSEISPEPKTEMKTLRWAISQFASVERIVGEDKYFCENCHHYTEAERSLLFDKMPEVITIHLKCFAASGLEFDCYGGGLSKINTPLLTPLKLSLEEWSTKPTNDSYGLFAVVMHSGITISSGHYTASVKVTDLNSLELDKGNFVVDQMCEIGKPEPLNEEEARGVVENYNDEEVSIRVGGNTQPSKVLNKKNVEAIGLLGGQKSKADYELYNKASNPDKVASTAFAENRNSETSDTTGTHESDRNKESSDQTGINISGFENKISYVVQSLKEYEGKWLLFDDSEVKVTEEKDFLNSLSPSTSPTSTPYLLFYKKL
Chain of Cytochrome P450 1A2 (Homo sapiens) (P05177 whole entry, looked up): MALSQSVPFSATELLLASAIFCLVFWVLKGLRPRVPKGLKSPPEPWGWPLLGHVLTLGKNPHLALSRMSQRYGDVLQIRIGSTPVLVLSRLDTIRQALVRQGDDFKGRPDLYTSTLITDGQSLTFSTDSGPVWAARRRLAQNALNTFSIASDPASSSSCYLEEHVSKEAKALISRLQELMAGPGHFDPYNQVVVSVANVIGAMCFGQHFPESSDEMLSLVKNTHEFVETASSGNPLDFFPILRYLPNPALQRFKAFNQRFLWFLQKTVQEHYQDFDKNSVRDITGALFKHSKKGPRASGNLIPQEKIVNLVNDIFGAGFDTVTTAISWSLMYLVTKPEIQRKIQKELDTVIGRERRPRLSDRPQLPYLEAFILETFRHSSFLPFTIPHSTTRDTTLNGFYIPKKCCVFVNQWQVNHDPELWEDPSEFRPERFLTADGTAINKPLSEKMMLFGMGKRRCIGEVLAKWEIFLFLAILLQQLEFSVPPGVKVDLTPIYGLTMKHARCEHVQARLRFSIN
Chain of Dual specificity protein kinase CLK4 (Homo sapiens) (Q9HAZ1 whole entry, looked up): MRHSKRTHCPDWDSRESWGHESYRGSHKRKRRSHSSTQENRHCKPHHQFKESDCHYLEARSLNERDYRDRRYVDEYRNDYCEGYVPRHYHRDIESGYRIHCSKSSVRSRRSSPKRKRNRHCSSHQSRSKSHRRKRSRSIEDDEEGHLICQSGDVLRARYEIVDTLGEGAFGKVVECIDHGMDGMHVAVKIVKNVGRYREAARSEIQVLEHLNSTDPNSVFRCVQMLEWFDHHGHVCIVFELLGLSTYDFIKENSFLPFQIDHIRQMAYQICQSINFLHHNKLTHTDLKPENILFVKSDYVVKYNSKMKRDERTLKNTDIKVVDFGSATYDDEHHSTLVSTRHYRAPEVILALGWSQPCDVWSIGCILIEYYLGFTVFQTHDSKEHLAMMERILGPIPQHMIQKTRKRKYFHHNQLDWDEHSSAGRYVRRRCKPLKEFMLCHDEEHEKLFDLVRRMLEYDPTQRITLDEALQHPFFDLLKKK
Chain of Glucocorticoid receptor (Homo sapiens) (P04150 whole entry, looked up, the tested form may be a part): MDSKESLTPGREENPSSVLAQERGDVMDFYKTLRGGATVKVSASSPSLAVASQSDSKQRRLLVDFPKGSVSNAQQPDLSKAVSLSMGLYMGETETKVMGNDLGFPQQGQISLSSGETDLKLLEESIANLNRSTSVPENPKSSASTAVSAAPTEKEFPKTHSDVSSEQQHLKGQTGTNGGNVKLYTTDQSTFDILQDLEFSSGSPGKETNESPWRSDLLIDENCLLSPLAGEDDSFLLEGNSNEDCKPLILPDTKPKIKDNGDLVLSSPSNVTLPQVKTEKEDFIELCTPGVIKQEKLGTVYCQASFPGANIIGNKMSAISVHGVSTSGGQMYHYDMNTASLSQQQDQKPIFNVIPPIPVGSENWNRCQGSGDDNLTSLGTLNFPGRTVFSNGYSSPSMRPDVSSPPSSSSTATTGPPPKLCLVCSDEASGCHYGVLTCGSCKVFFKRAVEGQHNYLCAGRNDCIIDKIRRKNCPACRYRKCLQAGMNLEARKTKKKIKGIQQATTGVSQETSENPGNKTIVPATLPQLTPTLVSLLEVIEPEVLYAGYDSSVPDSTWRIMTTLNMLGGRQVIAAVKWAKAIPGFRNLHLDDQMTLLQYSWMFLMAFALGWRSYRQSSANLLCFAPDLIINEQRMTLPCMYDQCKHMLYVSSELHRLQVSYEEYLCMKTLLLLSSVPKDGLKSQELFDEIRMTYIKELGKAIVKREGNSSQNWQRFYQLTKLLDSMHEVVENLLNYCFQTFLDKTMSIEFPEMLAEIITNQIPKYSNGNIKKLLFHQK
Chain of Cytochrome P450 2C19 (Homo sapiens) (P33261 whole entry, looked up): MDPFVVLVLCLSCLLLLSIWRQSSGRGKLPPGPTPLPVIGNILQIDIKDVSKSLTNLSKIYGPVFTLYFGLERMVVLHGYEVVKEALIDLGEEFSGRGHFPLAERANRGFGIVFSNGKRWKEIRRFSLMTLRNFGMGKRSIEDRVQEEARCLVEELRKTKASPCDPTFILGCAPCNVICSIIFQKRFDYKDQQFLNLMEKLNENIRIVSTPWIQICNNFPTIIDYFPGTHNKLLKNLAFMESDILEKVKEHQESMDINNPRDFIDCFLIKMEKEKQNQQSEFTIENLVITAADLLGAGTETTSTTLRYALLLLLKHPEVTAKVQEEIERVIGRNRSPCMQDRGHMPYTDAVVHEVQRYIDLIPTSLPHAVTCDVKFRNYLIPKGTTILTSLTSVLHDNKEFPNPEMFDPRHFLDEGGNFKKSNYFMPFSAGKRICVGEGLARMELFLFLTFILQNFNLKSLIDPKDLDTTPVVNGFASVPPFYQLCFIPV

Turning to `N#CCCn1c(=O)c(-c2cc(F)cc(F)c2)nc2cnc(Nc3ccccc3)nc21`, the Potency is more than 11.4 µM in experiment [1], more than 9.22 µM in experiment [4] and more than 46 µM in [5]. In addition, the activity change, negative = inhibition in experiment [2] is 9.43%. Also, the activity, negative = inhibition in [3] is -15.8%. Also, the Potency result in experiment [6], in experiment [7], in [8], in [9], in experiment [10] and in [11] was “inactive” throughout. The outcome in [12] was inactive.
`COc1ccccc1CCn1c(=O)c(-c2cn(C)c3ccccc23)nc2cncnc21`: the Potency in experiment [1] is more than 11.4 µM; in experiment [13], 1.26 µM (active); in experiment [4], more than 9.22 µM; in experiment [5] it was more than 46 µM; in experiment [15], 0.316 µM (active); in experiment [16] it was 2.51 µM (active). The Potency in experiment [18] is 0.316 µM (active). Besides, the activity change, negative = inhibition in experiment [14] was 19%. Further, the Potency entry in experiment [7], in experiment [17], in [8], in [9], in [10] and in experiment [11] was “inactive” throughout. In addition, in experiment [12], the result was inactive.
With `COc1ccc(-c2nc3cnc(N4CCOCC4)nc3n(CCc3ccccc3)c2=O)cc1`, the Potency in experiment [1] is more than 11.4 µM; in [13], 10 µM (active); in experiment [4], more than 9.22 µM; in [5] it was more than 46 µM; in experiment [19] it was 1.26 µM (active). In addition, in [14], the activity change, negative = inhibition is 119% [activator] (active). Also, the activity, negative = inhibition in [3] is 92.5% [activator] (active). Also, the Potency result in [6], in [7], in experiment [8], in experiment [9], in [10] and in [11] was “inactive” each time. Besides, the outcome in experiment [12] was inactive.
Turning to `Cc1noc(C)c1-c1nc(N(C)Cc2ccco2)c2ccccc2n1`, the Potency in experiment [1] is more than 11.4 µM; in experiment [4], more than 46 µM; in experiment [5], more than 46 µM; in experiment [8] it was 28.2 µM (active); in [9] it was 35.5 µM (active). Further, the activity change, negative = inhibition in experiment [2] is -1.42%. For the same compound, the activity, negative = inhibition in [3] was -25.7%. The Potency result in [7], in experiment [10] and in [11] was “inactive” throughout. For the same compound, the result in experiment [12] was inactive.
Consider `CCNc1ncc2nc(-c3ccc(Cl)cc3)c(=O)n(Cc3ccc(F)cc3)c2n1`, for which the Potency was more than 11.4 µM in experiment [1]; 12.6 µM (active) in experiment [13]; more than 9.22 µM in [4]; more than 46 µM in [5]; 0.1 µM (active) in experiment [19]. The activity change, negative = inhibition in experiment [14] was -1.59%. Besides, the Potency entry in experiment [6], in [16], in [18], in [8], in experiment [9] and in [10] was “inactive” throughout. Besides, the Potency entry in [11] was “inactive”. Besides, in experiment [12], the outcome was inactive.
Turning to `COc1ccc(-c2nc3cnc(N4CCOCC4)nc3n(Cc3cccc(OC)c3)c2=O)cc1`, the Potency in experiment [1] was more than 11.4 µM; in [5], more than 46 µM. Also, the activity change, negative = inhibition in experiment [2] was 18.4%; in experiment [14], 18.6%. Besides, the Potency result in [6], in [7], in experiment [8], in experiment [9], in experiment [10] and in experiment [11] was “inactive” in each case. Besides, the result in experiment [12] was inactive.
